40 compounds from PubChem BioAssay (NCI) can be followed below.

About 83,000 compounds went through this panel and 20% of them were active in at least one assay; those are over-represented in the sample as a whole.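 Interpretation: 100, growth as untreated; towards 0, rising growth inhibition; 0, no net growth; 0 to -100, cell death. Compounds scoring below 10 were considered active.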 Unmarked numbers belong to inactive results. Activity calls are given as the source filed them.

For the first test, the system named is SR leukemia. The test is described as follows: NCI-60 one-dose screen, 48 h (100 = growth as untreated, 0 = no growth, -100 = all killed). As to conditions: 10 µM unless noted.
On to `CC(C)(CO)N(CCO)CCO`, for which the growth is 99.5%.
Same read-out and setting: the figure for `CCCCCCCCn1ccc2cc(NC(=O)Cn3cc(CN4CCCCCC4)nn3)ccc21` is -13.1% (active).
Take `COc1cc2cc(Oc3ccc(NC(=O)Nc4ccccc4)cc3)c(C)nc2cc1OCCN1CCCCC1`: the growth is -25.9% (active).
For the compound `CN1CCN(CCCOC(=O)c2c3c(n4ccccc24)C(=O)c2ncccc2C3=O)CC1`, the growth is -11.2% (active).
Take `Cc1ccc2[nH]c(-c3ccc(S(C)(=O)=O)cc3)c(/C=N/N=C(N)N)c2c1`: the growth was 24.4%.
For `COc1ccc(C/C(C)=C(\c2ccc(O)cc2)c2ccc(OCCN3CCCC3)cc2)cc1`, the growth is 82.4%.
The same measure, in the same setting: then `CC1(C)C2CC=C(/C=N/NC(=O)C3CCC(=O)N3)C1C2` (stereo not given), with 116%.
The same measure, in the same setting: then `COc1ccc2cc(-c3ccc(-c4ccc(C(=N)N)s4)s3)ccc2c1`, with -14.5% (active); and `Cc1nc2sc(C(=O)Nc3ccccc3)c(N)c2cc1C(=O)/C=C/c1ccccc1`, with 11.7%; and `O=C1/C(=C/c2ccc(C(F)(F)F)cc2)COc2ccc(O)cc21`, with 9.82% (active).
The same measure, in the same setting: the figure for `Cc1[nH]c(C(=O)Nc2ccc(C(N)=O)cc2NC(C)C)c(Cl)c1Cl` is 103%; for `Oc1c(CN2CCCC2)cc(COCc2ccccc2)c2cccnc12` it is 12.4%.
For `CCCCCCCC/C=C\CCCCCCCCOc1ccccc1CC(=O)NCC[N+]1(C)CCCCC1`, the growth is -5.14% (active).
Regarding `O=C1Nc2ccc(F)cc2/C1=C\c1nc(-c2ccccc2F)n2ccccc12`, the growth is 66.7%.
On the same count and under the same terms, then `CN(C)Cc1ccc(C(=O)Nc2ccc3ncnc(Nc4ccc(Oc5cccc(F)c5)c(Cl)c4)c3c2)cc1`, with -18.1% (active); and `CCNC(=O)Oc1ccc(/C(=C(/C)Cc2ccc(OC)cc2)c2ccc(OCCN3CCCC3)cc2)cc1`, with 6.92% (active); and `Cc1cscc(C)c1=S`, with 72.9%.
Still for that read-out and setting: then `CC(=O)N/C(=C1/OC(C(O)C(O)C(O)CO)CN1C)[P+](c1ccccc1)(c1ccccc1)c1ccccc1` (stereo not given), with 95.3%.
Same read-out and setting: the figure for `COC(=O)c1c2c(n3ccc(C)cc13)C(=O)c1ccccc1C2=O` is 45.9%.
As for `COc1cc2nc(Nc3cccc(F)c3)nc(Nc3cc(C)[nH]n3)c2cc1OC`, the growth is -9.83% [20 µM] (active).
On the same count and under the same terms, then `CC1=CCC[C@@H]2C1(C)CC[C@H](C)[C@@]2(C)CC1=CC(=O)C(SC(C)(C)C)=CC1=O` (stereo not given in full), with 74%.
As to `O=C(/C=C/c1cccc(Cl)c1)c1cccc(OCCCCOc2cccc(C(=O)/C=C/c3cccc(Cl)c3)c2)c1`, the growth is 39.5%.
Still for that read-out and setting: the figure for `CCCNc1nc2ccccc2c2c(=O)c3cccc(Cl)c3sc12` is 82.7%; for `COc1cccc(Nc2ccnc3[nH]c4ccc([N+](=O)[O-])cc4c23)c1` it is 31.5%; for `CCOC(=O)CSc1nc2sc3c(c2c(=O)n1-c1ccc([N+](=O)[O-])cc1)CCCCC3` it is 76.7%.
`COc1cccc2c(N=NC(=O)c3ccc(S(N)(=O)=O)cc3)c(O)[nH]c12`: the growth was 81.2%.
The same measure, in the same setting: then `Clc1nccc2c(-c3csc(-c4c[nH]c5ccccc45)n3)c[nH]c12`, with 11.3%; and `COc1cc(/C=N/Nc2ccccc2F)cc(OC)c1OC`, with 90.9%; and `COc1ccc2c(c1)c(-c1nc(-c3cn(C)c4ncccc34)cs1)cn2CCO`, with 58.2%.
The same measure, in the same setting: the figure for `CS(=O)(=O)Cc1cnc(C2OCCO2)s1` is 123%; for `COc1ccc(Nc2ncc(C(N)=O)c(NCCCNC(=O)C3CCC3)n2)cc1` it is 65.1%; for `N#C/C(=C\c1ccc(-c2ccc(Cl)cc2)o1)c1ccc(Cl)cc1` it is 59.6%.
`COc1cc(C(=O)/C=C/c2c(-c3cccs3)nc3ccccn23)cc(OC)c1OC`: the growth is 13.8%.
Same read-out and setting: then `Fc1ccc(CNc2c3ccccc3nc3ccccc23)cc1`, with 6.59% (active); and `COc1cc(Nc2c3ccc(Cl)cc3nc3ccc(OC)cc23)c2ncccc2c1`, with 19.8%; and `COc1cc(C2Cc3ncccc3-c3[nH]c(=O)c4cccnc4c32)cc(OC)c1OC` (stereo not given), with 11.8%.
On the same count and under the same terms, the figure for `CCc1ccc(CCC(=O)Nc2ncc(Cc3ccc(Cl)cc3)s2)o1` is 18.4%; for `N#Cc1c(-c2ccccc2)nc2c(c(-c3ccccc3)nn2-c2ccccc2)c1-c1ccc(N2CCOCC2)cc1` it is 24.5%.
Consider `COc1ccc(NC(=O)c2ccc(C(=O)Nc3ccc(OC)cc3OC)cc2)c(OC)c1`, for which the growth was 87.9%.
Still for that read-out and setting: then `CCN=C1C=CC(=C(c2ccc(N(C)C)cc2)c2ccc(N(C)C)cc2)c2ccccc21`, with 3.56% (active).

A further test concerns RPMI-8226 leukemia. The description is as above. Particulars: 10 µM unless noted.
For the compound `CC(C)(CO)N(CCO)CCO`, the growth was 95%.
Turning to `CCCCCCCCn1ccc2cc(NC(=O)Cn3cc(CN4CCCCCC4)nn3)ccc21`, the growth was -9.08% (active).
The same measure, in the same setting: then `COc1cc2cc(Oc3ccc(NC(=O)Nc4ccccc4)cc3)c(C)nc2cc1OCCN1CCCCC1`, with 44.3%; and `CN1CCN(CCCOC(=O)c2c3c(n4ccccc24)C(=O)c2ncccc2C3=O)CC1`, with -0.22% (active); and `Cc1ccc2[nH]c(-c3ccc(S(C)(=O)=O)cc3)c(/C=N/N=C(N)N)c2c1`, with 39.2%.
Same read-out and setting: the figure for `COc1ccc(C/C(C)=C(\c2ccc(O)cc2)c2ccc(OCCN3CCCC3)cc2)cc1` is 105%; for `CC1(C)C2CC=C(/C=N/NC(=O)C3CCC(=O)N3)C1C2` (stereo not given) it is 103%.
On the same count and under the same terms, the figure for `COc1ccc2cc(-c3ccc(-c4ccc(C(=N)N)s4)s3)ccc2c1` is -20.9% (active); for `Cc1nc2sc(C(=O)Nc3ccccc3)c(N)c2cc1C(=O)/C=C/c1ccccc1` it is -33.9% (active).
As to `O=C1/C(=C/c2ccc(C(F)(F)F)cc2)COc2ccc(O)cc21`, the growth was -23.2% (active).
Same read-out and setting: then `Cc1[nH]c(C(=O)Nc2ccc(C(N)=O)cc2NC(C)C)c(Cl)c1Cl`, with 87.8%.
Still for that read-out and setting: the figure for `Oc1c(CN2CCCC2)cc(COCc2ccccc2)c2cccnc12` is 16.7%; for `CCCCCCCC/C=C\CCCCCCCCOc1ccccc1CC(=O)NCC[N+]1(C)CCCCC1` it is 19.7%; for `O=C1Nc2ccc(F)cc2/C1=C\c1nc(-c2ccccc2F)n2ccccc12` it is 96.8%.
As for `CN(C)Cc1ccc(C(=O)Nc2ccc3ncnc(Nc4ccc(Oc5cccc(F)c5)c(Cl)c4)c3c2)cc1`, the growth was -24.7% (active).
As to `CCNC(=O)Oc1ccc(/C(=C(/C)Cc2ccc(OC)cc2)c2ccc(OCCN3CCCC3)cc2)cc1`, the growth is 44%.
Turning to `Cc1cscc(C)c1=S`, the growth is 103%.
Same read-out and setting: then `CC(=O)N/C(=C1/OC(C(O)C(O)C(O)CO)CN1C)[P+](c1ccccc1)(c1ccccc1)c1ccccc1` (stereo not given), with 99.7%; and `COC(=O)c1c2c(n3ccc(C)cc13)C(=O)c1ccccc1C2=O`, with 61.1%.
Turning to `COc1cc2nc(Nc3cccc(F)c3)nc(Nc3cc(C)[nH]n3)c2cc1OC`, the growth was -41.7% [20 µM] (active).
The same measure, in the same setting: the figure for `CC1=CCC[C@@H]2C1(C)CC[C@H](C)[C@@]2(C)CC1=CC(=O)C(SC(C)(C)C)=CC1=O` (stereo not given in full) is 64.7%; for `O=C(/C=C/c1cccc(Cl)c1)c1cccc(OCCCCOc2cccc(C(=O)/C=C/c3cccc(Cl)c3)c2)c1` it is -26.8% (active).
Still for that read-out and setting: the figure for `CCCNc1nc2ccccc2c2c(=O)c3cccc(Cl)c3sc12` is 103%; for `COc1cccc(Nc2ccnc3[nH]c4ccc([N+](=O)[O-])cc4c23)c1` it is 65.2%; for `CCOC(=O)CSc1nc2sc3c(c2c(=O)n1-c1ccc([N+](=O)[O-])cc1)CCCCC3` it is 91.6%.
Take `COc1cccc2c(N=NC(=O)c3ccc(S(N)(=O)=O)cc3)c(O)[nH]c12`: the growth was 103%.
As for `Clc1nccc2c(-c3csc(-c4c[nH]c5ccccc45)n3)c[nH]c12`, the growth is 51.4%.
Still for that read-out and setting: the figure for `COc1cc(/C=N/Nc2ccccc2F)cc(OC)c1OC` is 83.8%.
Same read-out and setting: then `COc1ccc2c(c1)c(-c1nc(-c3cn(C)c4ncccc34)cs1)cn2CCO`, with 50.5%.
For the compound `CS(=O)(=O)Cc1cnc(C2OCCO2)s1`, the growth was 109%.
The same measure, in the same setting: the figure for `COc1ccc(Nc2ncc(C(N)=O)c(NCCCNC(=O)C3CCC3)n2)cc1` is 72.9%.
The same measure, in the same setting: the figure for `N#C/C(=C\c1ccc(-c2ccc(Cl)cc2)o1)c1ccc(Cl)cc1` is 44.8%.
As to `COc1cc(C(=O)/C=C/c2c(-c3cccs3)nc3ccccn23)cc(OC)c1OC`, the growth is -9.49% (active).
On the same count and under the same terms, the figure for `Fc1ccc(CNc2c3ccccc3nc3ccccc23)cc1` is -0.445% (active).
As for `COc1cc(Nc2c3ccc(Cl)cc3nc3ccc(OC)cc23)c2ncccc2c1`, the growth was 55.5%.
On to `COc1cc(C2Cc3ncccc3-c3[nH]c(=O)c4cccnc4c32)cc(OC)c1OC` (stereo not given), for which the growth is 37.6%.
On the same count and under the same terms, then `CCc1ccc(CCC(=O)Nc2ncc(Cc3ccc(Cl)cc3)s2)o1`, with 31.5%; and `N#Cc1c(-c2ccccc2)nc2c(c(-c3ccccc3)nn2-c2ccccc2)c1-c1ccc(N2CCOCC2)cc1`, with 76%.
With `COc1ccc(NC(=O)c2ccc(C(=O)Nc3ccc(OC)cc3OC)cc2)c(OC)c1`, the growth was 80.1%.
On to `CCN=C1C=CC(=C(c2ccc(N(C)C)cc2)c2ccc(N(C)C)cc2)c2ccccc21`, for which the growth is -22.9% (active).
